Values joined by “and” are separate entries in the source; they are usually repeats but may differ in a detail not shown here. Equal entries are not always repeated.

A word on the inhibition: it is the drop in the measured response relative to a control, in per cent.

Format in all cases: functional
The target of assay [1] is Solute carrier family 2, facilitated glucose transporter member 1 (Homo sapiens) (UniProt P11166). Put plainly: ST_JUDE_LEISH: Cytotoxicity at 2uM final concentration against transgenic Leishmania Mexicana promastigotes LmGLUT1 that are glucose transport deficient and complemented with the human glucose transporter GLUT1. Activity is measured by DNA content using SYBR green in vitro.

Assay [2] concerns the target Hexose transporter 1 (Plasmodium falciparum) (UniProt O97467). The experiment in a line: ST_JUDE_LEISH: Cytotoxicity at 2uM final concentration against transgenic Leishmania Mexicana promastigotes LmPfHT that are glucose transport deficient and complemented with the Plasmodium falciparum hexose transporter. Activity is measured by DNA content using SYBR green in vitro.

Assay [3] concerns the target Glucose transporter (Leishmania mexicana) (UniProt O61059). Put plainly: ST_JUDE_LEISH: Cytotoxicity at 2uM final concentration against transgenic Leishmania Mexicana promastigotes LmGT2 that are glucose transport deficient and complemented with the L. Mexicana glucose transporter 2. Activity is measured by DNA content using SYBR green in vitro.

Sequence of Solute carrier family 2, facilitated glucose transporter member 1 (Homo sapiens) (P11166 whole entry): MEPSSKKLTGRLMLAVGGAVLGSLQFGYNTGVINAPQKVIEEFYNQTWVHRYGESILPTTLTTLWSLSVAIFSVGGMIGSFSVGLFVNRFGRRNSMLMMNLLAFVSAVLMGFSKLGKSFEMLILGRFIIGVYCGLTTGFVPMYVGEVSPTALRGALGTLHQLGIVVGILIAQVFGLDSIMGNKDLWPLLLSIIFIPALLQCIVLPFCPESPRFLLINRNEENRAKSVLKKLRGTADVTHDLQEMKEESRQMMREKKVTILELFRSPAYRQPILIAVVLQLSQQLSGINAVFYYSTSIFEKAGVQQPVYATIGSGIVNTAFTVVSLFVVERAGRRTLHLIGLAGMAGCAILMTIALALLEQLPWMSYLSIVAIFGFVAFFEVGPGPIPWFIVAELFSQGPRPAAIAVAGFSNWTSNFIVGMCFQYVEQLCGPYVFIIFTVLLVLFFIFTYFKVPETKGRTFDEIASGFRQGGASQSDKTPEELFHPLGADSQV

As to `CC[C@H]1CN2CC[C@H]1C[C@H]2[C@H](O)c1ccnc2ccc(C#N)cc12`, the inhibition was 0.59% in assay [1], 1.86% in assay [2] and 2.19% in assay [3].
Taken in the same sequence, the figures for `CC[C@H]1CN2CC[C@H]1C[C@H]2[C@H](O)c1cc(-c2cccc(F)c2)nc2ccc(OC)cc12` were 8.98%, 7.25% and 5.44%.
As to `COC(=O)/C=C/c1ccc(CC(C)NCC(O)c2cccc(C(F)(F)F)c2)cc1` (configuration not stated), the inhibition is 0.9% and -0.04% in assay [1]; -2.11% and 0.7% in assay [2]; -1.59% and -0.73% in assay [3].
For the compound `C/C=C1/CN2CC[C@H]1C[C@H]2[C@H](O)c1ccnc2ccc(O)cc12`, the inhibition in assay [1] is -0.31%; in assay [2], -1.31%; in assay [3], -0.61%.
The matching figures for `O=C(/C=C/c1ccc(Cl)c(Cl)c1)NC1CCC(N2CCC(c3c[nH]c4ccccc34)CC2)CC1` (configuration not stated): 26%, 6.98% and 4.41%.
The matching figures for `C/C=C1/CN2CC[C@H]1C[C@H]2[C@H](O)c1ccnc2ccc(OC)cc12`: -0.87%, -2.22% and 2.08%.
Taken in the same sequence, the figures for `CC(NC(C)(C)C)C(O)c1ccc(Cl)c(C(F)(F)F)c1` (configuration not stated) were 1.86%, 0.38% and 1.11%.
For `OC(CNCc1ccccc1OC(F)F)c1cccc(C(F)(F)F)c1` (configuration not stated), the results for the inhibition in assay [1], in assay [2] and in assay [3] were 1.52%, 1.17% and 1.62%, respectively.
Taken in the same sequence, the figures for `Cc1ccccc1CNCC(O)c1cccc(C(F)(F)F)c1` (configuration not stated) were 1.72%, 2.2% and -1.33%.
The matching figures for `CC(C)(C)c1ccc(Cn2nc(C(=O)N3CCN(C(=O)C4CCCO4)CC3)c3ccccc32)cc1` (configuration not stated): 0.73%, 0.1% and -3.52%.
The matching figures for `CNCCc1c(O)ccc2ccccc12`: 2.95%, 3.27% and 3.59%.
As to `CC[C@H]1CN2CC[C@@H]1C[C@H]2[C@H](O)c1cc(-c2c(C)noc2C)nc2ccc(OC)cc12`, the inhibition in assay [1] is 3.43%; in assay [2] it was 4.92%; in assay [3] it was 6.01%.
Consider `O=C(/C=C/c1c(Cl)cccc1Cl)NC1CCC(CN2C3CCC2CC(c2c[nH]c4ccccc24)C3)CC1` (configuration not stated), for which the inhibition in assay [1] was 2.07%; in assay [2] it was 1.89%; in assay [3], -0.2%.
As to `CCC(C)CN1CCC(N(C)c2cc(NC(=O)c3ccc(F)cc3)ccn2)CC1` (configuration not stated), the inhibition is -0.37% in assay [1], 0.64% in assay [2] and 2.38% in assay [3].
The matching figures for `CC[C@H]1CN2CCc3cc(OC)c(OC)cc3[C@@H]2C[C@@H]1C[C@H]1NCCc2c1cc(OC)c(O)c2Cl`: 94.8%, 98.3% and 89.3%.
Taken in the same sequence, the figures for `CC(Cc1ccc(OCCCCOc2ccccc2)cc1)NCCC1CCCN1C` (configuration not stated) were 103%, 97.7% and 103%.
As to `CCCN(CC(=O)NCCc1ccccc1)c1ccc(C#N)c2ccccc12`, the results for the inhibition in assay [1], in assay [2] and in assay [3] were 2.23%, 1.5% and 1.66%, respectively.
Taken in the same sequence, the figures for `CCN1CC=C(c2c[nH]c3ccccc23)CC1` were 0.74%, 1.07% and 0.73%.
The matching figures for `COc1cccc(C2(C)CCN(CCCCNC(=O)c3ccc(NC(=O)c4ccc(Cl)cc4)cc3)CC2)c1`: -1.81%, -1.78% and -3.4%.
The matching figures for `NC(=O)CN1CC=C(c2c[nH]c3ccc(Br)cc23)CC1`: -1.87%, 0.93% and 0.77%.
As for `COCCNCc1cccc(-c2ccccc2CN(C(=O)Nc2ccccc2)C2CCN(Cc3ccccc3)CC2)c1`, the inhibition is -0.65% in assay [1], -2.21% in assay [2] and 4.23% in assay [3].
As to `COC(=O)c1ccc(CC(C)NCC(O)c2cccc(C(F)(F)F)c2)c(OC)c1` (configuration not stated), the inhibition in assay [1] turned out to be 6.43%; in assay [2], 5.12%; in assay [3], 5.25%.
The matching figures for `CC(=O)C1(c2ccccc2)CCN(CCC2(c3ccc(Cl)c(Cl)c3)CN(C(=O)Nc3cc(F)cc(F)c3)CCO2)CC1` (configuration not stated): 2.31%, 2.4% and -0.62%.
For the compound `CC(=O)Nc1ccc2[nH]cc(C3CCN(CC4CCN(C(=O)/C=C/c5ccc(Cl)c(Cl)c5)CC4)CC3)c2c1`, the inhibition in assay [1] is 0.82%; in assay [2] it was -0.9%; in assay [3], 3.23%.
Take `CN1CC[C@H](N(Cc2ccccc2F)c2ccc(C#N)c(Cl)c2)C1`: the inhibition in assay [1] was 2.58%; in assay [2] it was 3.02%; in assay [3], 4.63%.
The matching figures for `Oc1ccccc1CNCC(O)c1cccc(C(F)(F)F)c1` (configuration not stated): -0.54%, -1.26% and -1.55%.
The matching figures for `COc1cc(CC(C)NCC(O)c2cccc(C(F)(F)F)c2)ccc1OCc1ccccc1` (configuration not stated): 4.94%, 4.6% and 3.99%.
The matching figures for `O=C(/C=C/c1ccc(Cl)c(Cl)c1)N1CCC(CN2CCC(c3c[nH]c4ccc(O)cc34)CC2)CC1`: 1.04%, -0.44% and 4.21%.
Consider `COC(=O)c1ccc(CC(C)NCC(O)c2cccc3ccccc23)cc1` (configuration not stated), for which the inhibition in assay [1] came to 4.9%; in assay [2] it was 3.26%; in assay [3], 2.22%.
For `CC[C@H]1CN2CC[C@@H]1C[C@H]2[C@H](O)c1cc(N2CCCC(C)(C)C2)nc2ccc(OC)cc12`, the inhibition in assay [1] was 0.42%; in assay [2], -0.61%; in assay [3], 0.37%.
Taken in the same sequence, the figures for `CCC(C)(C)NC(C)C(O)c1ccc(C(F)(F)F)cc1` (configuration not stated) were -0.19%, 0.51% and -0.15%.
Taken in the same sequence, the figures for `O=C(NC1CCC(CN2CCC(c3c[nH]c4ccccc34)CC2)CC1)c1cc(-c2ccccc2)c(C(F)(F)F)s1` (configuration not stated) were 11.2%, 14.7% and 6.95%.
Taken in the same sequence, the figures for `CCCCCCCc1cc(=O)c2ccccc2[nH]1` were 12.7%, 3.61% and 1.21%.
Consider `COCC(=O)N(Cc1ccccc1-c1ccc(CNCCc2ccccc2)cc1)C1CCN(Cc2ccccc2)CC1`, for which the inhibition in assay [1] was 0.08%; in assay [2], 0.27%; in assay [3] it was -3.2%.

For the origin of these results see ChEMBL document CHEMBL3433997, “St. Jude Leishmania screening dataset” (2016).
